This passage reports outcome results from PubChem BioAssay (Tox21).

Records with an inconclusive call do not appear. Active and inactive are the calls of the source. The call rests on the fitted dose curve; in most records, active means well fitted inhibition curve with a large enough effect in the signal ratio in the repeat runs (not every such curve was filed as active); inconclusive means weak or mixed curves, or effect the other way; inactive means no such curve, though single readings can be large or run the other way; the % refers to the signal ratio.

The target in this assay is Vitamin D3 receptor (Homo sapiens) (UniProt P11473). Description: qHTS assay to identify small molecule antagonists of the vitamin D receptor (VDR) signaling pathway (AID 743223). Conditions: VDR-UAS-bla HEK293T, beta-lactamase FRET ratio, 16 h; series mostly up to 61 µM. Put shortly: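 Inhibition of agonist-driven VDR signalling is scored in VDR-bla cells: 3 nM final 1alpha,25-dihydroxyvitamin D3 plus compound, 16 h at 37C, then beta-lactamase detection by FRET substrate fluorescence after 2 h.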
Sequence of Vitamin D3 receptor (Homo sapiens) (P11473 whole entry, looked up): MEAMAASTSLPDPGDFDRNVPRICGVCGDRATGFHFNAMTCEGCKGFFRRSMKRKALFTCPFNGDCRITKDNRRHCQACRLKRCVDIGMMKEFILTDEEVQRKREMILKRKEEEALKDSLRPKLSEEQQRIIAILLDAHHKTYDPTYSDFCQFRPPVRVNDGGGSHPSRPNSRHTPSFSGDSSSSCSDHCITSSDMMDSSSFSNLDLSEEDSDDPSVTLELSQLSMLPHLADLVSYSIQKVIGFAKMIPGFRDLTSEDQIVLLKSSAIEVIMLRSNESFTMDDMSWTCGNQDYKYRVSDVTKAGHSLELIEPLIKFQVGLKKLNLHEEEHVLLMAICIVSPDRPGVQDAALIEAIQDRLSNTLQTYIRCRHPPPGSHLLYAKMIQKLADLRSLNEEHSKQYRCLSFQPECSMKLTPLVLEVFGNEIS
A general note: In qHTS, concentration-response curves come from the screen itself.
As for `CC/C=C\CCOC(=O)C(C)C`, the result was inactive.

For the molecule `CN1CCN(C2=Nc3ccccc3Oc3ccc(Cl)cc32)CC1`, the result was inactive. Then `CC1=NN(c2cc(Cl)c(S(=O)(=O)O)cc2Cl)C(=O)C1N=Nc1ccc(S(=O)(=O)O)cc1` (stereo unspecified), with “inactive”; and `COc1ccc2nc(NC(=O)Nc3ccccc3)sc2c1`, with “inactive”. Then `CCCCCCCCCCCCCCCCOP(=O)([O-])OCC[N+](C)(C)C`, with “inactive”; and `CCCCC(=O)O[C@]1(C(=O)CO)[C@H](C)C[C@H]2[C@@H]3CCC4=CC(=O)C=C[C@]4(C)[C@@]3(F)[C@@H](O)C[C@@]21C`, with “inactive”; and `CC(=O)Oc1cc(C(C)C)c(OCCN(C)C)cc1C`, with “inactive”. As for `CC(C)c1ccccc1`, the result was inactive. The entry for `O=C(O)c1ccccc1Nc1cc(Cl)ccc1C(=O)O` is “inactive”; for `Clc1cccc(-c2cc(Cl)cc(Cl)c2)c1` it is “inactive”. Then `CCCCCCOc1ccc(N)cc1`, with “inactive”. Then `CCOc1ccccc1N`, with “inactive”; and `Cc1cc2nc(N)sc2cc1C`, with “inactive”. `OCCN(CCO)CCN(CCO)CCO`: the outcome was inactive.

Take `CCCCCCCCc1ccc(S(=O)(=O)O)cc1`: the outcome was inactive.

As for `CC(=O)Nc1ccc(C)c(Cl)c1`, the outcome was inactive. The entry for `O=CCCc1ccccc1` is “inactive”; for `CC(C)NC[C@@H](O)COc1cccc2ccccc12` it is “inactive”; for `COc1cc(Cl)ccc1Cl` it is “inactive”. Then `COc1cc2c(cc1N)oc1ccccc12`, with “inactive”. Then `COc1ccc(Nc2ccc(OC)cc2)cc1`, with “inactive”.
